About 14,000 (4.5%) of roughly 310,000 compounds showed an effect of 50% or more. The effect is printed as a negative number. What follows is part of a selection rich in strong results, with near analogues and random picks from the rest.
target: human ether-à-go-go-related gene (hERG) potassium channel (human, UniProt Q12809); experiment: primary screen, population patch clamp on CHO cells stably expressing hERG; higher = less effect of the substance
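Also: peak tail current of the secondary pulse compared with the same well before compound.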

Sequence of human ether-à-go-go-related gene (hERG) potassium channel (Q12809 whole entry, looked up): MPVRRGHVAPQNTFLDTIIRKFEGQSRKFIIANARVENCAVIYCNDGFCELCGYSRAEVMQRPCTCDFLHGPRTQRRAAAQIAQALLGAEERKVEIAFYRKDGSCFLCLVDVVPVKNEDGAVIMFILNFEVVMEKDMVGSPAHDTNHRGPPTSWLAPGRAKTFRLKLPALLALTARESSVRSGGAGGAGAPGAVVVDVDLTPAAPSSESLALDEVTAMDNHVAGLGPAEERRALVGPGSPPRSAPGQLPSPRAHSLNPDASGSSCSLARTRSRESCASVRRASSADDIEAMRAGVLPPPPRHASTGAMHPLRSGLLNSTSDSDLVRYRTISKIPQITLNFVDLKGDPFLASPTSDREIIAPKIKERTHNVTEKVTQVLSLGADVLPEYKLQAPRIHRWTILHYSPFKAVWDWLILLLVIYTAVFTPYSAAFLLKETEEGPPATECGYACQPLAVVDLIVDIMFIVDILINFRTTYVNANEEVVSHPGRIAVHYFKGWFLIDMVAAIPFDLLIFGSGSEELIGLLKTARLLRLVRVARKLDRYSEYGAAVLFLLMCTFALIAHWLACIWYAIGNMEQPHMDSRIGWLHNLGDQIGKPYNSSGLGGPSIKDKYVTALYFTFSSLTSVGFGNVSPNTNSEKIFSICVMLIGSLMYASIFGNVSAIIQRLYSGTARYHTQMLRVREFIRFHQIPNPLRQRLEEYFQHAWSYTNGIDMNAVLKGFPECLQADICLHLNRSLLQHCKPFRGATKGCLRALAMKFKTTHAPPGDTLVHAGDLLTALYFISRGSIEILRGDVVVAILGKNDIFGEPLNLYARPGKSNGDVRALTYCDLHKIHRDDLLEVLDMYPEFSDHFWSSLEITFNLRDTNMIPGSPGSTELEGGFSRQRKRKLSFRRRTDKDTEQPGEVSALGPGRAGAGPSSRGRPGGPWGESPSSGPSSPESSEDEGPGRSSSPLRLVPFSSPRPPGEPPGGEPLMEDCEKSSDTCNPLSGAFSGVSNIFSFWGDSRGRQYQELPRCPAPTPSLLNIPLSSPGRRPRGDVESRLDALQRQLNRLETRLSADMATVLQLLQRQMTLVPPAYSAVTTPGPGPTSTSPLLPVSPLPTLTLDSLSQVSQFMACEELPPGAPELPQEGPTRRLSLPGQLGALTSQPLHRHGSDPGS

Compared with `Cc1ccc2c(c1)C(c1ccccc1)N(C(=O)c1ccc(Br)o1)CC(=O)N2` (stereo not shown), `O=C1CN(C(=O)c2ccc(Br)o2)C(c2ccccc2)c2cc(F)ccc2N1` (stereo not shown) is higher in “hERG current change (%, negative = inhibition) at 10uM” value: -56.9% for the first, -45.3% for the second.

Going from `O=C1CN(C(=O)c2ccc(Br)o2)C(c2ccccc2)c2cc(Br)ccc2N1` (stereo not shown) to `O=C1C2Sc3[nH]c(=O)sc3C(c3ccccc3)C2C(=O)N1c1ccccc1` (stereo not shown), the “hERG current change (%, negative = inhibition) at 10uM” value rises from -23.6% to -2.84%.

Going from `Cc1c(-c2ccccc2)[n+](=O)c(-c2ccco2)c(C)n1[O-]` to `COc1cccc(C2=NC(C)(C)NC(c3ccccc3O)C2)c1` (stereo not shown), the “hERG current change (%, negative = inhibition) at 10uM” value falls from 7.02% to 2.64%.

Going from `COCCNC(=O)C1CC(=O)N(c2ccc(OC)cc2)C1c1ccc(OC)cc1` (stereo not shown) to `COc1ccc(C2C(C(=O)Nc3cccnc3)=C(C)Nc3nc(-c4cccs4)nn32)cc1` (stereo not shown), the “hERG current change (%, negative = inhibition) at 10uM” value falls from 9.03% to -39.6%.

First: O=C(c1ccco1)N1CCN(C(c2ccccc2Cl)c2nnnn2Cc2cccs2)CC1 (stereo not shown)
Second: O=C(c1ccco1)N1CCN(C(c2ccccc2F)c2nnnn2Cc2cccs2)CC1 (stereo not shown)
The “hERG current change (%, negative = inhibition) at 10uM” value of the first is lower: -56.2% for the first, -51% for the second.

First: Cl.Clc1ccccc1C(c1nnnn1Cc1ccco1)N1CCN(Cc2ccco2)CC1 (stereo not shown)
Second: Cl.O=C(c1ccco1)N1CCN(C(c2ccccc2Cl)c2nnnn2Cc2ccco2)CC1 (stereo not shown)
The “hERG current change (%, negative = inhibition) at 10uM” value of the first is higher: -27.6% for the first, -65.1% for the second.

Going from `COCCn1nnnc1C(c1ccccc1OC)N1CCN(C(=O)c2ccco2)CC1` (stereo not shown) to `CCC(C)(C)n1nnnc1C(c1ccccc1F)N1CCN(C(=O)c2ccco2)CC1` (stereo not shown), the “hERG current change (%, negative = inhibition) at 10uM” value rises from -16.1% to -13.9%.

First: CCC(c1nnnn1Cc1cccs1)N1CCN(C(=O)c2ccco2)CC1 (stereo not shown)
Second: Cl.O=C(c1ccco1)N1CCN(C(c2ccccc2Cl)c2nnnn2CC2CCCO2)CC1 (stereo not shown)
The “hERG current change (%, negative = inhibition) at 10uM” value of the first is lower: -36.5% for the first, -12.3% for the second.

Going from `Cl.O=C(c1ccco1)N1CCN(C(c2ccccc2F)c2nnnn2CC2CCCO2)CC1` (stereo not shown) to `CCC(=O)c1ccc(N2CCN(C(=O)c3ccccc3F)CC2)c(F)c1`, the “hERG current change (%, negative = inhibition) at 10uM” value falls from -17.2% to -20.7%.

Compared with `CC1=NNC(=O)C1CCC(=O)N/N=C\c1ccccc1[N+](=O)[O-]` (stereo not shown), `CCOc1[nH]n(-c2ccccc2)c(=O)c1C=NCC(=O)OC` is lower in “hERG current change (%, negative = inhibition) at 10uM” value: 0.38% for the first, -18.8% for the second.

Compared with `CCN1CCN(CCCNC(=O)c2ccc(CS(=O)c3ccc(Br)cc3)o2)CC1` (stereo not shown), `CCCNC(=O)C1(CC2CC(c3ccccc3)=NO2)CCN(C(=O)Cc2ccc(F)cc2)CC1` (stereo not shown) is lower in “hERG current change (%, negative = inhibition) at 10uM” value: 24.5% for the first, -64.6% for the second.

First: CC(=O)c1ccc(N2CCN(C(=O)c3cccs3)CC2)c(F)c1
Second: CCC(=O)c1ccc(N2CCN(C(=O)c3cccs3)CC2)c(F)c1
The “hERG current change (%, negative = inhibition) at 10uM” value of the first is higher: -28.3% for the first, -51.6% for the second.

First: CCCC(=O)c1ccc(N2CCN(C(=O)c3cccs3)CC2)c(F)c1
Second: CCCC(=O)c1ccc(N2CCCC2)c(F)c1
The “hERG current change (%, negative = inhibition) at 10uM” value of the first is lower: -75.1% for the first, 6.96% for the second.

Going from `CCCC(=O)c1ccc(N2CCCCC2)c(F)c1` to `COc1ccccc1CNS(=O)(=O)c1c(C(=O)N2CCCCC2)c(C)n(C)c1C`, the “hERG current change (%, negative = inhibition) at 10uM” value falls from 10.5% to 5.51%.

Going from `COc1ccc(Cn2c(=O)c3[nH]cnc3n(-c3ccccc3C)c2=O)cc1` to `CCc1cc(C(=O)N/N=C/c2ccc(OC)cc2)c2ccccc2n1`, the “hERG current change (%, negative = inhibition) at 10uM” value falls from 7.7% to -4.27%.

Compared with `Cc1cccc(NC(=O)CS(=O)(=O)Cc2ccccc2)n1`, `CCN(c1ccccc1)S(=O)(=O)c1ccc(Cl)c(NC(=O)COC(=O)c2ccc[nH]c2=O)c1` is higher in “hERG current change (%, negative = inhibition) at 10uM” value: 2.58% for the first, 3.13% for the second.

Going from `CC(=O)Nc1ccc(S(=O)(=O)NC2(C(F)(F)F)NC(=O)N(C3CCCCC3)C2=O)cc1` (stereo not shown) to `O=S(=O)(NC1CCCCC1N1CCCCC1)c1ccc(Cl)cc1` (stereo not shown), the “hERG current change (%, negative = inhibition) at 10uM” value falls from 2.87% to -5.16%.

Going from `CCN1CCN(C2CCCCC2NS(=O)(=O)c2ccccc2)CC1` (stereo not shown) to `CCCN1CCN(C2CCCCC2NS(=O)(=O)c2ccccc2)CC1` (stereo not shown), the “hERG current change (%, negative = inhibition) at 10uM” value falls from 11.7% to -44.7%.

Going from `Cc1cc(C)nc(SC2CCCCC2NS(=O)(=O)c2ccc(Cl)cc2)n1` (stereo not shown) to `O=S(=O)(NC1CCCCC1Sc1ncccn1)c1ccc(Cl)cc1` (stereo not shown), the “hERG current change (%, negative = inhibition) at 10uM” value falls from -14.7% to -50.9%.

First: CN1CCN(C2CCCCC2NS(=O)(=O)c2ccc(Cl)cc2)CC1 (stereo not shown)
Second: CCN1CCN(C2CCCCC2NS(=O)(=O)c2ccc(Cl)cc2)CC1 (stereo not shown)
The “hERG current change (%, negative = inhibition) at 10uM” value of the first is higher: -29.8% for the first, -61.8% for the second.

Compared with `O=S(=O)(NC1CCCCC1Sc1ncccn1)c1ccccc1` (stereo not shown), `CCCN1CCN(C2CCCCC2NS(=O)(=O)c2ccc(Cl)cc2)CC1` (stereo not shown) is lower in “hERG current change (%, negative = inhibition) at 10uM” value: -5.72% for the first, -63.4% for the second.

First: C#CCOCCOCCOCCNc1nc(N2CCN(C(=O)C([C@@H](C)CC)n3cc(C(N)Cc4ccc(O)cc4)nn3)CC2)nc(N2CCN(C(=O)[C@H](CCC(=O)O)n3cc(C(N)[C@H](C)CC)nn3)CC2)n1.Cl (stereo partly shown)
Second: CCCCCCCNC(=O)C1(CC2CC(c3cccc(Br)c3)=NO2)CCN(C(=O)c2cc(OCC)c(OCC)c(OCC)c2)CC1 (stereo not shown)
The “hERG current change (%, negative = inhibition) at 10uM” value of the first is lower: 4.5% for the first, 4.79% for the second.

Compared with `O=C(NCC(=O)N1CCOCC1)OCc1ccccc1`, `O=C(O)C1CCN(C(=O)OCc2ccccc2)CC1` is higher in “hERG current change (%, negative = inhibition) at 10uM” value: -30.8% for the first, 13.8% for the second.

First: O=C(OCc1ccccc1)N1CCOCCN(C(=O)OCc2ccccc2)CCOCC1
Second: CCCNC(=O)C1(CC2CC(c3ccccc3)=NO2)CCN(C(=O)c2ccccc2)CC1 (stereo not shown)
The “hERG current change (%, negative = inhibition) at 10uM” value of the first is higher: -64% for the first, -68.9% for the second.

First: COC(=O)CCn1nnc(-c2ccc(C)cc2)n1
Second: COc1cccc(-c2nc3n(n2)C(c2cccs2)C(C(=O)Nc2cccnc2)=C(C)N3)c1 (stereo not shown)
The “hERG current change (%, negative = inhibition) at 10uM” value of the first is higher: 12.3% for the first, -72.3% for the second.

Going from `COc1ccccc1-c1nc2n(n1)C(c1cccs1)C(C(=O)Nc1cccnc1)=C(C)N2` (stereo not shown) to `COc1ccc(CNC(=O)C2(CC3CC(c4ccccc4)=NO3)CCN(C(=O)Cc3ccc(F)cc3)CC2)cc1` (stereo not shown), the “hERG current change (%, negative = inhibition) at 10uM” value rises from -31.7% to 18.1%.

Going from `Cc1cccc(C(C(=O)NC2CCCCC2)N(C(=O)c2csnn2)C2CC2)c1` (stereo not shown) to `CCOc1cc(C(=O)N2CCC(CC3CC(c4cccc(Br)c4)=NO3)(C(=O)NCC3CCCCC3)CC2)cc(OCC)c1OCC` (stereo not shown), the “hERG current change (%, negative = inhibition) at 10uM” value falls from 7.99% to 4.14%.

Compared with `CCCNC(=O)C1(CC2CC(c3ccccc3)=NO2)CCN(C(=O)c2cc(OCC)c(OCC)c(OCC)c2)CC1` (stereo not shown), `CCCNC(=O)C1(CC2CC(c3ccccc3)=NO2)CCN(C(=O)OC(C)(C)C)CC1` (stereo not shown) is lower in “hERG current change (%, negative = inhibition) at 10uM” value: -34.6% for the first, -48.6% for the second.

Going from `CCCCCCCNC(=O)C1(CC2CC(c3ccccc3)=NO2)CCN(C(=O)c2ccccc2)CC1` (stereo not shown) to `CCCCCCCNC(=O)C1(CC2CC(c3cccc(Br)c3)=NO2)CCN(C(=O)c2ccccc2)CC1` (stereo not shown), the “hERG current change (%, negative = inhibition) at 10uM” value falls from -70.9% to -71%.

First: CCCCCCCNC(=O)C1(CC2CC(c3ccc(Cl)cc3)=NO2)CCN(C(=O)Cc2ccc(F)cc2)CC1 (stereo not shown)
Second: CCCCCCCNC(=O)C1(CC2CC(c3ccc(Cl)cc3)=NO2)CCN(C(=O)c2ccccc2)CC1 (stereo not shown)
The “hERG current change (%, negative = inhibition) at 10uM” value of the first is higher: -11% for the first, -15.8% for the second.

`CCCNC(=O)C1(CC2CC(c3ccccc3)=NO2)CCN(C(=O)C2(C)CC2)CC1` (stereo not shown) was tested, and the “hERG current change (%, negative = inhibition) at 10uM” value was -17%.

Source: publication PMC4336329 (PLoS ONE, 2015)
